# High-throughput results deposited in PubChem BioAssay by National Center for Advancing Translational Sciences (NCATS).
# An excerpt weighted towards active compounds, which were near 11% of everything screened.
# HCV inhibitor: inhibitors of hepatitis C virus infection; Huh7.5.1 HCVcc-Cre infection, luciferase reporter, 44 h; Potency, µM (titrated, usually from 41.8 µM), for inactives: top-dose activity change, negative = inhibition, usual class: inhibitors; 3.4% of 340,000 active; AID 651820; further: on the % scale 0 is the no-effect control and ±100 the full control effect
#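 HCVcc-Cre virus at an moi near 0.5 was added right after compound to cells cultured 4 h from seeding (1,000 cells/well). Luciferase activity was determined 44 h later, 15 min after substrate addition at RT.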
# Pf growth 48h: P. falciparum growth inhibition at 48 hours (one generation) | P. falciparum luciferase growth in erythrocytes, 48 h | Potency, µM (series often up to 28.7 µM), for inactives: at the highest dose activity change, negative = inhibition, usual class: inhibitors | 5.9% of 310,000 active | AID 504832; further: on the % scale 0 is the no-effect control and ±100 the full control effect
#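 Read-out is firefly luciferase luminescence from an integrated reporter in P. falciparum, so falling signal marks reduced parasite growth. Infected erythrocytes were at 2% hematocrit and 0.1% parasitemia (final) in Albumax-supplemented RPMI 1640.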
# Vaccinia Venus: inhibitors of vaccinia virus (Venus reporter); Potency, µM (doses to about 36.5 µM), without a hit: top-dose activity change, negative = inhibition, hits mostly inhibitors; 0.46% of 330,000 active; Vaccinia virus Venus reporter expression, fluorescence; AID 720580; calls by dose curve; tested in A549 cells; further: on the % scale 0 is the no-effect control and ±100 the full control effect; nearly all actives have a fitted effect of over 30% in size
# VACV mCherry inh: vaccinia inhibition (mCherry reporter) | Vaccinia virus mCherry reporter infection, fluorescence | 0.63% of 310,000 active | AID 720579 | Potency, µM (top dose mostly 36.5 µM), for inactives: top-dose activity change, negative = inhibition, usual class: inhibitors; calls by dose curve; tested in A549 cells; further: on the % scale 0 is the no-effect control and ±100 the full control effect; nearly all actives have a fitted effect of over 35% in size
# NS1 function inh: inhibitors of influenza NS1 protein function; Potency, µM (highest dose often 46.1 µM), inactives show top-dose activity, positive = more growth; 0.4% of 270,000 active; AID 2326; calls by dose curve; further: actives are rising curves; nearly all actives have a fitted effect of over 50% in size
#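 Read-out: OD600 growth recovery of NS1-expressing budding yeast. Cells grown overnight at 30C in -URA glucose medium, washed, resuspended and diluted 1:100 in 2% galactose assay medium, pH 6.0. Same strain lacking NS1 served as positive control.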
# Pf growth 96h: P. falciparum growth inhibition at 96 hour, primary screen for plastid delayed-death inhibitors | P. falciparum luciferase reporter growth, 96 h | Potency, µM (top dose mostly 28.7 µM), for the others: at the highest dose activity change, negative = inhibition, hits mostly inhibitors | 6.9% of 320,000 active | AID 504834; further: on the % scale 0 is the no-effect control and ±100 the full control effect
#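 Delayed-death screen, second-generation endpoint: infected erythrocytes, 2% hematocrit, 0.05% parasitemia final; 96 hours at 37 C, 5% CO2; luciferase detection reagent; luminescence decrease equals reduced growth.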
# * marks the source's active call; other numbers are inactive results; i = inactive; ? = inconclusive; · = not tested or not shown; [ ] = dose if it differs, or a comment. Unless noted, the call rests on the fitted dose curve; in most records, active means well fitted inhibition curve with a large enough effect; inconclusive means small, poorly fitted or top-dose-only effect, or another doubt; inactive means no such curve, though single readings can be large or run the other way. Potency means the concentration at half of the fitted maximal effect.
SMILES,HCV inhibitor,Pf growth 48h,Vaccinia Venus,VACV mCherry inh,NS1 function inh,Pf growth 96h
CCOC(=O)N1CCN(C2=C(NS(=O)(=O)c3ccccc3)C(=O)c3ccccc3C2=O)CC1,?,13µM*,-19%,?,8%,9.3µM*
COc1cccc(-n2nnnc2SCC(=O)c2cc(OC)ccc2OC)c1,·,21%,·,·,0%,12µM*
Cc1cc(C)cc(NC(=O)c2ccc(CN3CCc4ccccc4C3)cc2)c1,?,-23%,-19%,?,-22%,?
Cc1ccn2c(c1)nc(=S)n2C(=O)c1ccco1,·,149%,·,·,19%,23%
CCOC(=O)c1sc(NC(=O)CSc2nnc(C)s2)c(C(=O)OCC)c1C,?,9.3µM*,·,·,-31%,?
CC1Cc2ccccc2N1S(=O)(=O)c1cccc(C(=O)NCc2ccncc2)c1 (stereo not given),?,?,?,-25%,·,-45%
Cn1cnc2c(SCc3ccccc3)ncnc21,5%,·,-2%,i,·,·
Cc1[nH]n2c(=O)cc(-c3ccc([N+](=O)[O-])cc3)nc2c1-c1ccccc1,10µM*,·,-14%,-16%,·,·
CCOc1ccc(CNC(=O)C2CCN(c3nnc(C)c4c(C)n(-c5ccc(C)cc5)nc34)CC2)cc1,13µM*,?,·,·,23%,?
CCOc1ccc(C(=O)/C=C/c2cc(OC)c(OC)c(OC)c2)cc1,-27%,?,?,?,-33%,-4%
CC1CN(S(=O)(=O)c2cc(C(=O)NCCC3=CCCCC3)ccc2Cl)CC(C)O1 (stereo not given),?,10µM*,-16%,-10%,·,?
Cc1cc(C)n2nc(SCC(=O)N(CC(C)C)c3c(N)n(CC(C)C)c(=O)[nH]c3=O)nc2n1,10%,7%,0%,-1%,·,4%
Cc1[nH]c2ccccc2c1C(=O)C(C)OC(=O)c1ccc(Cl)nc1 (stereo not given),-16%,?,-18%,-3%,·,-34%
COc1ccc(O)c(/C=N/NC(=O)c2ccc(CSc3nc(C)cc(C)n3)cc2)c1,5.6µM*,?,?,8.9µM*,19%,?
CCCCCCNC(=O)O[C@H]1Cn2c(=O)n(CCCCCC)c(=O)n2[C@@H]2CN(S(=O)(=O)c3ccc(C)cc3)C[C@]12O,·,·,16µM*,?,·,·
COc1ccc2cc(C(=O)NCc3ccco3)c(=O)oc2c1,0%,73%,-12%,-18%,-10%[9.22 µM],13µM*
O=C(COc1ccccc1F)Nc1nnc(S(=O)(=O)N2CCCCCC2)s1,·,·,-13%,-17%,·,·
CC(=O)Nc1cc(Br)ccc1O,12%,0%,·,·,-2%,?
O=C(NCCc1c[nH]c2ccccc12)C(=O)Nc1cc2c3c(c1)CC(=O)N3CCC2,18%[8.37 µM],1µM*,-19%,-9%,·,2.9µM*
COc1cc2c3cc1Oc1cc(ccc1O)C[C@@H]1c4c(cc(OC)c(O)c4Oc4cccc(c4)C[C@@H]3N(C)CC2)CC[N+]1(C)C,-4%,-19%,-12%,-16%,·,4%
COc1cc(Br)cc(/C=N/NC(=O)Cc2ccccc2)c1O,13µM*,·,?,?,·,·
CCOc1ccc2[nH]c(=O)c(CN(Cc3nnnn3Cc3ccco3)C3CCCCC3)cc2c1,?,12µM*,-18%,·,?,22%
CCc1noc(C)c1C(=O)Nc1ccc(Cl)c(S(=O)(=O)N2CCCCC2)c1,?,9.3µM*,-24%,-5%,·,?
O=C(CCC(=O)N1CCN(c2ccc(O)cc2)CC1)c1cccs1,-14%,13µM*,·,·,3%,7.4µM*
CCOC(=O)Cn1c(=O)oc2cc(S(=O)(=O)N3CCCC(C(=O)OCC)C3)ccc21 (stereo not given),4%,·,-7%,3%,-3%,10µM*
SMILES,HCV inhibitor,Pf growth 48h,Vaccinia Venus,VACV mCherry inh,NS1 function inh,Pf growth 96h
CC(C)C[C@@H](COCc1ccc(Cl)cc1)N1CCN(C(=O)c2ccc(C(F)(F)F)cc2)CCC1=O,·,·,-9%,2%,·,·
O=C(COC(=O)c1cc([N+](=O)[O-])ccc1N1CCOCC1)Nc1ccc(Cl)cc1,?,4%,-18%,i,-2%,3%
OCCC1CN(C2CCSCC2)CCN1C1CCCC1 (stereo not given),13%,-4%,7%,8%,3%,-12%
CCCC(=O)Nc1ccc(C2C(=O)c3ccccc3C2=O)cc1,5µM*,123%,-4%,i,?,0%
COc1cc(C(=O)N2CCN(C/C=C/c3ccccc3)CC2)cc(OC)c1OC,?,?,·,·,1%,?
O=C(NCC1CCCO1)C(=O)N/N=C/c1ccccc1C(=O)O (stereo not given),14%,18%,-1%,-4%,3%,10µM*
CCOC(=O)C1=CN(Cc2cccc(F)c2)S(=O)(=O)NC1c1cccc(OC)c1 (stereo not given),24%,·,-15%,i,·,·
COCC(=O)N(Cc1cc2cc(C)ccc2[nH]c1=O)c1ccc(C)c(C)c1,0%,-8%,-14%,-1%,-3%,10µM*
CC(=O)Nc1ccccc1C(=O)C(=O)Nc1cccc(C(=O)N2CCC3(CC2)OCCO3)c1,-7%,8%,-5%,-22%,·,1.9µM*
COc1ccc(CCN(C)C(=O)C2CCCN(C3CCN(Cc4ccccc4)CC3)C2)cc1OC (stereo not given),?,-14%,·,·,0%,-8%
CCCNC(=O)OC[C@H]1O[C@H](CCO/N=C/c2ccc(C(=O)N3[C@H](c4ccc(C)cc4)[C@@H](C)CC[C@H]3C(=O)OC)cc2)C=C[C@@H]1Oc1ccc(OC)cc1,2%[8.37 µM],?,·,·,10%,2.1µM*
COc1ccc(Cl)cc1NC(=O)CN(C)CC(=O)Nc1ccccc1C(F)(F)F,-19%,-9%,-23%,i,·,?
CCOc1ccc(CNC(=O)CN2C(=O)CCn3nc(-c4cn(C)c5ccccc45)cc32)cc1OC,·,·,-10%,-10%,·,·
CCOc1nc(Nc2ccccc2F)nc(OCC)n1,-2%,16%,·,·,-15%,?
CCc1noc(C)c1C(=O)N1CC(C)SC1=Nc1ccc(Cl)cc1 (stereo not given),?,10µM*,-22%,-28%,·,13µM*
CCOC(=O)c1[nH]c2ccccc2c1NC(=O)c1ccc(S(=O)(=O)N(C)C)cc1,7%,10µM*,-4%,16%,10%,10µM*
Cc1nc(N2CCOCC2)c2c(C(=O)NCc3ccc(Cl)cc3)c(C)oc2n1,·,·,-10%,i,·,·
CCc1cccc2c(C(=O)COC(=O)c3ccc([N+](=O)[O-])s3)c[nH]c12,28µM*,?,·,·,-55%,?
c1ccc(-c2cc3ccccc3cn2)cc1,-12%,·,-12%,-10%,·,·
CCCCCC(=O)Nc1cc(S(=O)(=O)N2CCCCC2)ccc1N1CCCCC1,?,·,-11%,-11%,·,·
NC(=O)Cn1c(S(=O)(=O)Cc2ccccc2)nc2ccccc21,9%,·,-10%,i,1%,·
O=C(Nc1ccc(Br)cn1)c1cccc(C(=O)Nc2ccc(Br)cn2)c1,8%,·,-10%,-22%,-1%,9%
